# This excerpt belongs to a sample that is enriched for hits.
# NOMO-1 viab: STK33 inhibitor candidate reducing NOMO-1 cell viability; NOMO-1 AML viability, CellTiter-Glo luminescence, 72 h; inhibition, % (concentration not given with the values); 37,000 compounds, 7.5% hits; AID 2330; in the data active = inhibition above about 80%; inconclusive = no clear call, values can overlap the other calls
# PD-1 reversal: activators reversing PD-1 mediated T-cell inhibition | primary human CD4 T cells, PD-L1 beads, CellTiter-Glo 96 h | activation, % (concentration not given with the values) | 29,000 tested, under 10 active; call rule not given here;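 note: 0% = median vehicle wells and 100% = positive control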
# STK33 inh: inhibitors of human STK33 kinase; 27,000 compounds, 0.44% hits; inhibition, % at 12.5 µM; ADP-Glo luminescence, MBP substrate; in the data active = inhibition above about 20%; inconclusive = no clear call, values can overlap the other calls
# Target sequence (Q9BYT3 whole entry, looked up): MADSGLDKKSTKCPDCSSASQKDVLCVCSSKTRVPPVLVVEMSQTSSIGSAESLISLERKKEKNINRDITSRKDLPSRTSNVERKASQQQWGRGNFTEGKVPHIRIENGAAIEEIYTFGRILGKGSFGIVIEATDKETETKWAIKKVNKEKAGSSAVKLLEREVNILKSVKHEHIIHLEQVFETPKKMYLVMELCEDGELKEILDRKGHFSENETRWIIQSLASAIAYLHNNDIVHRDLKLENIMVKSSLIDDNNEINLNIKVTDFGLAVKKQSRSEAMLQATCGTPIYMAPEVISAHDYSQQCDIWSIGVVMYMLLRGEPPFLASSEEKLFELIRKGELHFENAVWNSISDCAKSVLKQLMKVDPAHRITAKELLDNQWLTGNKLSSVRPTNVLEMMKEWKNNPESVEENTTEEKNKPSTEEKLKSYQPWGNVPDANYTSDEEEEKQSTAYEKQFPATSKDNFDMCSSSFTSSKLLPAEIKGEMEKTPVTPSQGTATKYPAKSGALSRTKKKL
# * = called active by the depositor; ? = inconclusive; nt = no result given.
SMILES,NOMO-1 viab,PD-1 reversal,STK33 inh
O=C1CCC(=O)N(O)CCCCCNC(=O)CCC(=O)N(O)CCCCNC(=O)CCC(=O)N(O)CCCCN1,nt,nt,-5
N#Cc1c(C(F)(F)F)cc(-c2cccs2)nc1S/C=C/C(=O)c1ccccc1,116*,-3,nt
C[C@@H]1CCCCO[C@@H](CN(C)Cc2ccc(C(F)(F)F)cc2)[C@@H](C)CN([C@H](C)CO)C(=O)c2cc(NC(=O)Nc3ccc(C(F)(F)F)cc3)ccc2O1,107*,0,2
Nc1nnnn1/N=C1/C(=O)Nc2ccc(Br)cc21,57,0,nt
O=C(CCCCCC/C=C/c1ccc2c(c1)OCO2)N1CCCCC1,21,1,-7
CC(=O)N1Cc2ccccc2C[C@@]2(N=C(c3ccc(OCCCO)cc3)O[C@H]2c2ccccc2)C1=O,nt,nt,6
CSc1ncc(Cl)c(C(=O)Nc2sc3c(c2C(=O)NCCc2ccccc2)CCC3)n1,19,1,0
O=C(O)c1cc(F)cc(C(F)(F)F)c1,12,3,1
COc1cc2c(cc1OC)CN(C(=O)CSc1ncnc3sc4c(c13)CCC(C)C4)CC2 (centres undefined),-25,2,-3
C[C@@H]1CCCCO[C@H](CN(C)Cc2ccccc2)[C@@H](C)CN([C@H](C)CO)C(=O)c2cc(NC(=O)Nc3ccc(C(F)(F)F)cc3)ccc2O1,104*,nt,5
CCC(NC(=O)c1cc(OC)c(OC)c(OC)c1)C12CC3CC(CC(C3)C1)C2 (centres undefined),15,-7,-2
C[C@@H]1CN([C@H](C)CO)C(=O)c2cc(NC(=O)Nc3ccc(C(F)(F)F)cc3)ccc2O[C@@H]1CN(C)C(=O)Nc1ccc(C(F)(F)F)cc1,94*,nt,nt
CC1(C)CC[C@]2(C(=O)O)CC[C@]3(C)C(=CCC4[C@@]5(C)C[C@@H](O)[C@H](O)[C@](C)(CO)C5CC[C@]43C)[C@@H]2[C@@H]1O (some centres undefined),17,2,-4
Cc1ccc(S(=O)(=O)Nc2ccc3c(c2)C(=O)N([C@H](C)CO)C[C@H](C)[C@H](CN(C)C(=O)Nc2ccc(C(F)(F)F)cc2)OCCCC[C@@H](C)O3)cc1,114*,-5,3
COC(=O)C(O)(c1ccc(NC(=S)NC(=O)c2ccc(Cl)cc2Cl)c(OC)c1)C(F)(F)F (centres undefined),124*,-6,0
CCN1C2=C(C(=O)CC(C)(C)C2)C(c2ccc(OC)cc2)C2=C1CC(C)(C)CC2=O,51,-1,nt
CCn1c(SCC(=O)Nc2ccc(Br)cc2C)nnc1-c1ccccc1F,4,0,-2
COc1ccc2c(c1)C(C)(CC#N)C(=O)N2C (centres undefined),-1,0,nt
C[C@@H]1CN([C@H](C)CO)C(=O)Cc2cc(NC(=O)CCC(F)(F)F)ccc2O[C@H]1CN(C)Cc1ccc(Oc2ccccc2)cc1,94*,-4,nt
C(=N\C(/N=C/c1ccccc1)c1ccccc1)/c1ccccc1,13,2,nt
CN(C)c1nc(-c2ccc(Cl)cc2)[nH]c(=O)n1,-3,0,nt
Cc1coc2c1C(=O)C(=O)c1c-2ccc2c1CCCC2(C)C,109*,nt,0
O=C(Nc1ccccc1C(F)(F)F)C1Sc2nnc(-c3ccccc3)n2NC1c1ccc(F)cc1 (centres undefined),48,-2,nt
COc1cccc(CN2CCN(Cc3cccc([N+](=O)[O-])c3)CC2)c1OC,2,nt,0
C[C@@H]1CN([C@H](C)CO)C(=O)c2cc(NC(=O)Nc3ccc(C(F)(F)F)cc3)ccc2O[C@H]1CN(C)Cc1ccccc1,76,-5,0
SMILES,NOMO-1 viab,PD-1 reversal,STK33 inh
CC(C)(C)c1ccc(-c2n[nH]c(S(C)(=O)=O)c2C#N)cc1,18,-1,nt
O=C(CSc1ncnc2sc3c(c12)CCCCC3)Nc1ccc2c(c1)OCCO2,3,nt,6
CC(C)NC(=O)Nc1ccc2c(c1)CC(=O)N([C@H](C)CO)C[C@@H](C)[C@@H](CN(C)Cc1ccc(Cl)c(Cl)c1)O2,43,-1,-1
C[C@@H]1CN([C@@H](C)CO)C(=O)c2cc(NC(=O)Cc3cn(C)c4ccccc34)ccc2O[C@@H]1CN(C)Cc1ccc(Cl)c(Cl)c1,92*,-4,1
Cc1cccc(-n2c(SCC(=O)c3ccccc3)nnc2-c2ccncc2)c1C,30,-3,-1
COc1ccc(NC(=O)CC(=O)CSc2ccccc2)cc1,112*,-2,nt
CC1(C)CC(=O)c2c(O)cc(OCC(=O)c3cccc([N+](=O)[O-])c3)cc2O1,nt,nt,4
C[C@@H]1CN([C@@H](C)CO)C(=O)c2cccc(NC(=O)Nc3ccccc3)c2O[C@H]1CN(C)Cc1ccc(Cl)c(Cl)c1,102*,nt,nt
CCc1ccccc1N(CC(=O)NC)S(C)(=O)=O,17,0,-3
C[C@@H]1CCCCO[C@H](CN(C)Cc2ccc(C(F)(F)F)cc2)[C@@H](C)CN([C@H](C)CO)C(=O)c2cc(NC(=O)c3ccccc3)ccc2O1,53,-2,-1
Cc1ccc(S(=O)(=O)N(C)CC(=O)Nc2ncc(C(F)(F)F)cc2Cl)cc1,11,1,-5
Cc1ccc(NC(=S)C(C#N)C(N)=O)cc1Cl (centres undefined),108*,-7,nt
CC1(C)N=C(NC(=O)NC(=O)c2ccccc2Cl)N(c2ccccc2)O1,2,-1,2
COc1ccc2oc(=O)c(-c3cnc(C)s3)cc2c1,12,1,nt
Cc1ccc(S(=O)(=O)Nc2cccc3cccnc23)c([N+](=O)[O-])c1,121*,-15,-7
C[C@@H]1CN([C@@H](C)CO)C(=O)Cc2cc(NC(=O)Nc3ccc(C(F)(F)F)cc3)ccc2O[C@@H]1CN(C)C,48,nt,nt
CCOc1cccc2c(C)nc(Nc3nc4c(c(=O)[nH]3)CCCC4)nc12,121*,nt,0
COC(=O)C1=C(NC(=O)c2cccc(Cl)c2)CCS1,22,0,nt
C[C@@H]1CCCCO[C@@H](CN(C)C)[C@@H](C)CN([C@H](C)CO)C(=O)c2cc(NC(=O)Nc3ccc(F)cc3)ccc2O1,9,1,1
C[C@@H]1CN([C@@H](C)CO)C(=O)c2cccc(NC(=O)c3ccncc3)c2O[C@@H]1CN(C)Cc1ccc(Oc2ccccc2)cc1,9,0,nt
COc1ccc(NC(=O)Nc2cccc3c2O[C@@H](CN(C)Cc2ccc(C(F)(F)F)cc2)[C@H](C)CN([C@H](C)CO)C3=O)cc1,84*,-3,nt
COc1ccc(S(=O)(=O)Nc2ccc3c(c2)CC(=O)N([C@@H](C)CO)C[C@H](C)[C@H](CN(C)Cc2ccc(Cl)c(Cl)c2)O3)cc1,105*,1,1
O=c1cc(-c2ccc(O[C@@H]3O[C@H](CO)[C@@H](O)[C@H](O)[C@H]3O)cc2)oc2cc(O)cc(O)c12,15,1,50*
C[C@@H]1CN([C@H](C)CO)C(=O)c2cccc(NC(=O)Nc3ccc(C(F)(F)F)cc3)c2O[C@@H]1CN(C)Cc1ccccc1,75,-6,nt
CCC(=O)N1c2ccccc2-c2nnc(SC)nc2OC1c1ccccc1 (centres undefined),33,-1,nt
C/C(=C/CO)CC[C@@H]1[C@@](C)(O)CCC2C(C)(C)CCC[C@]21C (some centres undefined),101*,-3,-1
CSc1c(CC(=O)NN)n(C)c2ccccc12,-20,0,nt
CCOC(=O)c1oc2nc(-c3ccco3)cc(-c3ccco3)c2c1N,-15,-1,nt
Cc1ccc(S(=O)(=O)N2C(=O)CCC2C(=O)Nc2ccc(Cl)c(C(F)(F)F)c2)cc1 (centres undefined),-6,nt,1
O=C(CN1CCN(S(=O)(=O)c2cccc([N+](=O)[O-])c2)CC1)Nc1cc(Cl)ccc1Cl,8,nt,0
